Compound in the test: Cc1cc(ccc1-c1ccccc1)C(=O)N1CCCN(CC1)C(=O)CCl [compound 10]
The test can be described thus: probe-labelled cysteine peptide fold change vs DMSO (competition) (log2 fold change); higher = less target engagement (more negative = stronger competition). The conditions noted are these: THP-1, incubation time: 4 h.

Of roughly 21,000 targets only a part is listed; those with the largest changes were picked by preference.
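Also: competitive profiling in live THP-1 cells: cysteine peptides tagged with an iodoacetamide desthiobiotin (IA-DTB) probe, intensity after compound treatment relative to DMSO-treated cells.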

UniProt Q96QU8, sequence (Q96QU8 whole entry, looked up): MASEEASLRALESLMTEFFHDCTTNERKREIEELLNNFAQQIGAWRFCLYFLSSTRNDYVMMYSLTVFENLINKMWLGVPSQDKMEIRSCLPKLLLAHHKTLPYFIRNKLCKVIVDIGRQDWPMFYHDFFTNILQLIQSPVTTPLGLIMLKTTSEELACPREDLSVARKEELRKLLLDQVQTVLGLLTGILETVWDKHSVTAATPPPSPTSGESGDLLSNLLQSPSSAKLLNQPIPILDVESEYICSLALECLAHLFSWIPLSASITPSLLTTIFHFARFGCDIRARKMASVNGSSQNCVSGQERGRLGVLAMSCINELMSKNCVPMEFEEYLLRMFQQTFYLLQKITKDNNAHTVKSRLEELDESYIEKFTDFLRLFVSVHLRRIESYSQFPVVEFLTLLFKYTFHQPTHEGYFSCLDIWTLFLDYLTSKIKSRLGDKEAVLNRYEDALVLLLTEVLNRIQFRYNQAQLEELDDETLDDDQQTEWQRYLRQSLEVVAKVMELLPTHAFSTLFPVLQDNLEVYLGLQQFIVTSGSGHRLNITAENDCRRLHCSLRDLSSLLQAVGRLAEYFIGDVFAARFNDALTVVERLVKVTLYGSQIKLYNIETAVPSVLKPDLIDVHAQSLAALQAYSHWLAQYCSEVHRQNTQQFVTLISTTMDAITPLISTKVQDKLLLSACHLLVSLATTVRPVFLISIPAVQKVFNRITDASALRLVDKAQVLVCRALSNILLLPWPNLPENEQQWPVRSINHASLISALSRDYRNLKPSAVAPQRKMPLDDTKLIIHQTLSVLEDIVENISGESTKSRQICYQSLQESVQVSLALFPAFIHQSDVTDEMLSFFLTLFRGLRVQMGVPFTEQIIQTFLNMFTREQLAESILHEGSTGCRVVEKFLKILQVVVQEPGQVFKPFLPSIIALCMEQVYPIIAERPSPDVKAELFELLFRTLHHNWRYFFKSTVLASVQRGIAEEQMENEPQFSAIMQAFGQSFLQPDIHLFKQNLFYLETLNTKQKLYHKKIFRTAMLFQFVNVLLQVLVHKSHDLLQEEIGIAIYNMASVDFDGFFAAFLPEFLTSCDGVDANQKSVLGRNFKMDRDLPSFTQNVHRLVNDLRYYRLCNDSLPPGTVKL
UniProt Q562E7, sequence (Q562E7 whole entry, looked up): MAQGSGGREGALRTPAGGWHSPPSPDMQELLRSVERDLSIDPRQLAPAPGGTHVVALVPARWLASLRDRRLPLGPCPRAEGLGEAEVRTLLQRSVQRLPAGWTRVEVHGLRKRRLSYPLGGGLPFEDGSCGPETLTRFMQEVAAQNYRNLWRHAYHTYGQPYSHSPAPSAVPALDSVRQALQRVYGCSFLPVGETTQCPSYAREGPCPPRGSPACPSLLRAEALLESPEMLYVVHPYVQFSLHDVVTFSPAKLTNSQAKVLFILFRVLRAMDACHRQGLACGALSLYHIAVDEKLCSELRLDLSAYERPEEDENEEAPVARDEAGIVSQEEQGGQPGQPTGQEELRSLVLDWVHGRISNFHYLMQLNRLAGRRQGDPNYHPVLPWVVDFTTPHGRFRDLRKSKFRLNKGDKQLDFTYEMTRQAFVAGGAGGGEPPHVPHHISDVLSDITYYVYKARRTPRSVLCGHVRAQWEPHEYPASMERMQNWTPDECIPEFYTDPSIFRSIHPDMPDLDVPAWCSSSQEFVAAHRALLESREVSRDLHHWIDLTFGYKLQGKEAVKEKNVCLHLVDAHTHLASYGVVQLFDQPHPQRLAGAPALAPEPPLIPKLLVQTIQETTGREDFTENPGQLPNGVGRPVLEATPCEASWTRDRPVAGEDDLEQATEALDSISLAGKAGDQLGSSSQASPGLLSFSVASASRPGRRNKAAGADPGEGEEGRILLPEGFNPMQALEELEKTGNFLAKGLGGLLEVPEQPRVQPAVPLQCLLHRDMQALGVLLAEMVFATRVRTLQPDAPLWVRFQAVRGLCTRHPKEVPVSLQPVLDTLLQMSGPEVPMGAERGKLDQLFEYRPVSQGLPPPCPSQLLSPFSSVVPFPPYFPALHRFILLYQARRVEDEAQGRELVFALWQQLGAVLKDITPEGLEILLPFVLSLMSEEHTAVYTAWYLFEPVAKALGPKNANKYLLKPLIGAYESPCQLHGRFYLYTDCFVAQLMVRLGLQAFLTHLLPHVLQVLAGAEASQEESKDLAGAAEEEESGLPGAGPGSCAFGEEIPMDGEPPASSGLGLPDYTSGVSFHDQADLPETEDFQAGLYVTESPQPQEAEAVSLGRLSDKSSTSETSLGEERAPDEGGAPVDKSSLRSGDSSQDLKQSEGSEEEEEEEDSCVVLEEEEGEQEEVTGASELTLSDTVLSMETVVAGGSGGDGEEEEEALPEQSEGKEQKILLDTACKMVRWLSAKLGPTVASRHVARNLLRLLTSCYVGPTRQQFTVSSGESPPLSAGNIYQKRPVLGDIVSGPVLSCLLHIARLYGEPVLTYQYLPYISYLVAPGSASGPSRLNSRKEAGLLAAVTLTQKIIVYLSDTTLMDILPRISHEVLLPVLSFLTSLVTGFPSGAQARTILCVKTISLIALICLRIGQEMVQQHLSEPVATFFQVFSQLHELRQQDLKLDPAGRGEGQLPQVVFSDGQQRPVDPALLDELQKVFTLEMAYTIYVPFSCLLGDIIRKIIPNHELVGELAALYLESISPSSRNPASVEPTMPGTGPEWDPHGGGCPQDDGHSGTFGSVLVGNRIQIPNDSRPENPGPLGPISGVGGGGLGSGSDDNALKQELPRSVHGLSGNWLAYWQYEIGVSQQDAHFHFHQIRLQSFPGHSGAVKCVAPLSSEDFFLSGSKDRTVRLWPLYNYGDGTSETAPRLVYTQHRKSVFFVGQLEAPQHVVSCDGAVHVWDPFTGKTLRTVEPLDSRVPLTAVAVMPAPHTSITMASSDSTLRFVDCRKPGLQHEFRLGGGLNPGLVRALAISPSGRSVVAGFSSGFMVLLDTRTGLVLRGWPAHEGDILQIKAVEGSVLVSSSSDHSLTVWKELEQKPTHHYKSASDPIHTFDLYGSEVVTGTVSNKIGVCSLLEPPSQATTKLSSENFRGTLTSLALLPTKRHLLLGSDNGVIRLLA
UniProt Q9Y3S2, sequence (Q9Y3S2 whole entry, looked up): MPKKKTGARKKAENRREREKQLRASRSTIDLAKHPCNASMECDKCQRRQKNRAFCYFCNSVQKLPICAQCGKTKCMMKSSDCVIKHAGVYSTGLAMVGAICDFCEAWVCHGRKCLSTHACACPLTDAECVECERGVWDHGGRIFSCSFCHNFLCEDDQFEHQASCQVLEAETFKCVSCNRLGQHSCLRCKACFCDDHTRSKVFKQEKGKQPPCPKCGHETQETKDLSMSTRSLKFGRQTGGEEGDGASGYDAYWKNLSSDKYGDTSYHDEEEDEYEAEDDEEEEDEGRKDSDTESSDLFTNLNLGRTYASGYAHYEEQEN
UniProt O43829, sequence (O43829 whole entry, looked up): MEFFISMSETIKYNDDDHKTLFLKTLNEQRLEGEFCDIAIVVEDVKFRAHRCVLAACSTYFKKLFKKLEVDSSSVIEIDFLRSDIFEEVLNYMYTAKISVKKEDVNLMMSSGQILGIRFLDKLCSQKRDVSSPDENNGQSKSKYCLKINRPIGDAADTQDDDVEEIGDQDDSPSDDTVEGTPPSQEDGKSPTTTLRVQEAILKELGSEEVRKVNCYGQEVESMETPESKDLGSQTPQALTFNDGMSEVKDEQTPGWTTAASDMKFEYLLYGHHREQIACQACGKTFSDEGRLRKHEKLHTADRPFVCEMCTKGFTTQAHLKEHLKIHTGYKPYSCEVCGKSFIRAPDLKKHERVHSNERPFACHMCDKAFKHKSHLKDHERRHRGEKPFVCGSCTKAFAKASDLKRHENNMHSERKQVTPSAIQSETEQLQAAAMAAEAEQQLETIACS
UniProt O75717, sequence (O75717 whole entry, looked up): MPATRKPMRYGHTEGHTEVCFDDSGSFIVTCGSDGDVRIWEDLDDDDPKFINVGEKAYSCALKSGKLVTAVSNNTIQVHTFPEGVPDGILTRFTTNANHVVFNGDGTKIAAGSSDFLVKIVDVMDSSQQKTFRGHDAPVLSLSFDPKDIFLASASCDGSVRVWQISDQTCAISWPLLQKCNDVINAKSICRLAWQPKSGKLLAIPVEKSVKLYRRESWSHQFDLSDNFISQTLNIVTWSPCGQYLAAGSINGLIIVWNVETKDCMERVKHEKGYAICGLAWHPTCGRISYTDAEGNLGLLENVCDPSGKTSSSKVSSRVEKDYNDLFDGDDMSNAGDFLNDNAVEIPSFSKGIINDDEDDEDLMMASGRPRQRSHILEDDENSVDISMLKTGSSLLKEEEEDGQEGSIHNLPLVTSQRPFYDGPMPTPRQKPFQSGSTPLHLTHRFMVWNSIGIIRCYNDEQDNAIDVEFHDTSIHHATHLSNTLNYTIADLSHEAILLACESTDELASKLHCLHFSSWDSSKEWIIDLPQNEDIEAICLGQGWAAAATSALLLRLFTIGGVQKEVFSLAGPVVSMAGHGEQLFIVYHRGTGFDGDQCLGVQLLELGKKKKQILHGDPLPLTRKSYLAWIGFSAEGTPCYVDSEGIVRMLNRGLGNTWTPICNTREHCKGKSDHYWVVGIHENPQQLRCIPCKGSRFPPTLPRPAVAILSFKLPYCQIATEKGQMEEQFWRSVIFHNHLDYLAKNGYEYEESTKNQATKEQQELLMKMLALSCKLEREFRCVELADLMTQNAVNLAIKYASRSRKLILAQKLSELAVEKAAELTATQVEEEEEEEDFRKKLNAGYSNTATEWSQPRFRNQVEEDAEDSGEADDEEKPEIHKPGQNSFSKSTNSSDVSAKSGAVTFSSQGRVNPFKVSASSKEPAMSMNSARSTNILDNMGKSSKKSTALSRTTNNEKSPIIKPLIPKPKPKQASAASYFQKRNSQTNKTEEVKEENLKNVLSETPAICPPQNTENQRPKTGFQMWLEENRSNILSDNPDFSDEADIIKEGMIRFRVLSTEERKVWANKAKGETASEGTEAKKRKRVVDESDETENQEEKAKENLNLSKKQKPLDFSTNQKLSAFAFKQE

With “YEATS2_Q9ULM3_565_QEDSLFASMPPLCPIGSHPK (UniProt Q9ULM3)”, the “probe-labelled cysteine peptide fold change” value was -0.301 (10 µM) and -0.418 (50 µM).

On to “ZNF217_O75362_641_SAVETQANNLICR (UniProt O75362)”, for which the “probe-labelled cysteine peptide fold change” value (10 µM) is -0.181 and the “probe-labelled cysteine peptide fold change” value (50 µM) is -0.0706.

As for “WDFY4_Q6ZS81_2352_EAEGEPDEVGVDCTQLTFFPALHESLHSEDFLELCR (UniProt Q6ZS81)”, the “probe-labelled cysteine peptide fold change” value is, setting by setting: (10 µM) -0.125; (50 µM) -0.598.

“ZBTB14_O43829_391_PFVCGSCTK (UniProt O43829)”: the “probe-labelled cysteine peptide fold change” value (10 µM) stood at 0.104 and the “probe-labelled cysteine peptide fold change” value (50 µM) was -0.263.

On to “WDHD1_O75717_285_GYAICGLAWHPTCGR (UniProt O75717)”, for which the “probe-labelled cysteine peptide fold change” value reads like this: (10 µM) -0.0417; (50 µM) -0.0589.

For the target “ZFAND2A_Q8N6M9_84_GQIPDVVVGDHIDRDCDSHPGK (UniProt Q8N6M9)”, the “probe-labelled cysteine peptide fold change” value reads like this: (10 µM) 1.7; (50 µM) 3.88.

For “ZNF330_Q9Y3S2_120+122_CLSTHACACPLTDAECVECER (UniProt Q9Y3S2)”, the “probe-labelled cysteine peptide fold change” value by setting is: (10 µM) 0.16; (50 µM) -0.138.

As to “XPO6_Q96QU8_324_NCVPMEFEEYLLR (UniProt Q96QU8)”, the “probe-labelled cysteine peptide fold change” value is -0.0141 (10 µM) and 0.145 (50 µM).

“WDR43_Q15061_291_LAVVCR (UniProt Q15061)”: the “probe-labelled cysteine peptide fold change” value is, setting by setting: (10 µM) 0.0146; (50 µM) 0.0317.

Take “WDR48_Q8TAF3_366_GGASIIQCHILNDKR (UniProt Q8TAF3)”: the “probe-labelled cysteine peptide fold change” value (10 µM) came to 0.239 and the “probe-labelled cysteine peptide fold change” value (50 µM) was -0.0402.

For “ZC3H10_Q96K80_140_EEVPICR (UniProt Q96K80)”, the “probe-labelled cysteine peptide fold change” value was -0.106 (10 µM) and 0.152 (50 µM).

In the case of “WNK1_Q9H4A3_1135_VVECQLETHNRK (UniProt Q9H4A3)”, the “probe-labelled cysteine peptide fold change” value was 0.208 (10 µM) and 0.14 (50 µM).

With “WDR81_Q562E7_215_GSPACPSLLR (UniProt Q562E7)”, the “probe-labelled cysteine peptide fold change” value is, setting by setting: (10 µM) -0.185; (50 µM) -0.529.

As for “YARS2_Q9Y2Z4_413_EAPFSEFFLDPGTSVLDTCRK (UniProt Q9Y2Z4)”, the “probe-labelled cysteine peptide fold change” value is, setting by setting: (10 µM) -0.161; (50 µM) -0.368.

As to “XPO1_O14980_528_DLLGLCEQKR (UniProt O14980)”, the “probe-labelled cysteine peptide fold change” value by setting is: (10 µM) -0.248; (50 µM) -1.11.

For “ZNF451_Q9Y4E5_150_TGTINCGTK (UniProt Q9Y4E5)”, the “probe-labelled cysteine peptide fold change” value is -0.175 (10 µM) and -1.18 (50 µM).

Consider “ZDHHC21_Q8IVQ6_112_CGHCVR (UniProt Q8IVQ6)”, for which the “probe-labelled cysteine peptide fold change” value was 0.0718 (10 µM) and -0.0337 (50 µM).

In the case of “ZNHIT3_Q15649_30_VPYCSVVCFR (UniProt Q15649)”, the “probe-labelled cysteine peptide fold change” value is -0.0726 (10 µM) and -1.11 (50 µM).

For the target “ZNF512B_Q96KM6_6_TDPFCVGGR (UniProt Q96KM6)”, the “probe-labelled cysteine peptide fold change” value (10 µM) was -0.0569 and the “probe-labelled cysteine peptide fold change” value (50 µM) amounted to 0.0733.

Consider “ZW10_O43264_650_LGIVWQDVLPVNIYCK (UniProt O43264)”, for which the “probe-labelled cysteine peptide fold change” value reads like this: (10 µM) 0.139; (50 µM) 0.206.

Regarding “ZNF691_Q5VV52_260_THTGERPYECTECGR (UniProt Q5VV52)”, the “probe-labelled cysteine peptide fold change” value (10 µM) was 0.396 and the “probe-labelled cysteine peptide fold change” value (50 µM) is 1.19.

Turning to “ZNF516_Q92618_165_KGAEGSACAPGEAK (UniProt Q92618)”, the “probe-labelled cysteine peptide fold change” value reads like this: (10 µM) 0.0165; (50 µM) -0.317.

Take “ZNHIT6_Q9NWK9_171_FVGQCIK (UniProt Q9NWK9)”: the “probe-labelled cysteine peptide fold change” value is, setting by setting: (10 µM) -0.528; (50 µM) -0.0997.

Turning to “ZW10_O43264_588_RLGTECFLAQMR (UniProt O43264)”, the “probe-labelled cysteine peptide fold change” value runs as follows: (10 µM) 0.00573; (50 µM) -0.0952.

With “YAE1_Q9NRH1_143_SITPPSHVVDLLDSIEDMDLCHVVPAEK (UniProt Q9NRH1)”, the “probe-labelled cysteine peptide fold change” value runs as follows: (10 µM) -0.335; (50 µM) 0.0421.

As to “ZNF687_Q8N1G0_91_NTVCPEQSEALAGGSAGDGAQAAGVTK (UniProt Q8N1G0)”, the “probe-labelled cysteine peptide fold change” value is -0.392 (10 µM) and -0.0527 (50 µM).

As to “WDFY4_Q6ZS81_88_AWEHSVGIICFPSLQR (UniProt Q6ZS81)”, the “probe-labelled cysteine peptide fold change” value is -0.23 (10 µM) and 0.423 (50 µM).

The values are drawn from the supplement of paper PMC12067093, “Discovery and optimisation of a covalent ligand for TRIM25 and its application to targeted protein ubiquitination” (Chemical Science, 2025).
